PNC assembly inh = blocks assembly of the perinucleolar compartment; AID 2417; PC3M PTB-GFP, PNC prevalence imaging, 16 h; active compounds read low; actives 3.1% (n = 140,000); activity change (PNC), negative = inhibition, % at 10 µM;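 active = readout at or below -70, meaning at least 70% loss of cells showing the perinucleolar compartment, a nuclear body marking cancer cells; inconclusive = readout between -30 and a set limit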
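Compounds are pinned in duplicate onto adhered PC3M cells stably expressing GFP-tagged PTB and incubated 16 h at 37 C. Cells are then fixed, nuclei stained with Hoechst, and PNC-positive cells counted.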
HPGD block = blocks human HPGD enzyme activity; P15428; purified HPGD, NADH fluorescence kinetic, PGE2 substrate; actives 4.3% (n = 150,000); Potency, µM, usual class: inhibitors; active = well fitted inhibition curve with a large enough effect, not every such curve was filed as active; inconclusive = small, poorly fitted or top-dose-only effect, or another doubt; inactive = no such curve, though single readings can be large or run the other way
Target sequence (P15428 whole entry, looked up): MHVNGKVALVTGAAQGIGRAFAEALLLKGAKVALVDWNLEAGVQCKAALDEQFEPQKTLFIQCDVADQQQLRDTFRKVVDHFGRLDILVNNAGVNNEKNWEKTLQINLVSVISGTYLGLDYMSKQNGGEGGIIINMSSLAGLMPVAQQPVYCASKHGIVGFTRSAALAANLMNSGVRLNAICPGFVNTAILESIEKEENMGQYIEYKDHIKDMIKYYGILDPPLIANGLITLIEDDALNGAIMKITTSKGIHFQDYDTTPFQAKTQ
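20 nM HPGD preincubated 15 min at room temperature with compound in 50 mM Tris-HCl pH 8, 0.01% Tween 20. Started with 1 mM NAD+ and 30 uM prostaglandin E2; NADH fluorescence (360/450 nm) read 5 times over 30-s intervals, last minus first.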
ALDH1A1 inh = blocks purified human ALDH1A1 activity; Purified ALDH1A1, NADH fluorescence, propionaldehyde substrate; Potency, µM (doses to about 75.3 µM), actives largely listed as inhibitors; actives 7.3% (n = 220,000); AID 1030; active = well fitted inhibition curve with a large enough effect, not every such curve was filed as active; inconclusive = small, poorly fitted or top-dose-only effect, or another doubt; inactive = no such curve, though single readings can be large or run the other way
IMPase Li inh = membrane-permeable IMPase blocker, potentiated with lithium; actives 0.35% (n = 210,000); CHO-M1 cells, IP1 TR-FRET (IP-One), carbachol + lithium; Potency, µM (highest dose often 59.4 µM), usual class: inhibitors; AID 1457;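 also: IP1 builds up when IMPase is blocked and the TR-FRET signal falls; nearly all actives have a fitted effect of over 50% in size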
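Steps: plate 2000 CHO-M1 cells per well and culture 16–30 h; add compound and lithium; incubate 30 min, 37C; add d2-IP1 tracer and Eu cryptate anti-IP1 antibody in lysis buffer; read after 10 min at room temperature.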
ALOX12 inhib = inhibitors of human 12-lipoxygenase (ALOX12) | Potency, µM (top dose mostly 57.1 µM), actives largely listed as inhibitors | actives 0.12% (n = 150,000) | P18054 | purified 12-hLO, xylenol orange hydroperoxide absorbance; also: nearly all actives have a fitted effect of over 55% in size
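Hydroperoxide output read as Fe(III)-xylenol orange absorbance, 573-to-405 nm ratio, after 30 min reaction with 40 uM arachidonic acid. Enzyme: 150 nM purified human 12hLO, 15 min compound preincubation; 25 mM Hepes pH 7.0, room temperature.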
IMPase cell inh = IMPase inhibition in cells | P97697 | inhibition (IP1 accumulation), % at 46.1 µM | 120,000 tested, under 10 active | CHO-M1 cells, IP1 accumulation, HTRF TR-FRET ratio; active = well fitted curve in the direction sought with a large enough effect in the signal ratio, not every such curve was filed as active; inconclusive = small, poorly fitted or top-dose-only effect, or a change in a side signal; inactive = no such curve, though single readings can be large or run the other way; the % refers to the signal ratio;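 also: cells stimulated with carbachol in lithium chloride buffer; higher means more IMPase inhibition seen as more IP1 and lower FRET ratio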
Target sequence (P97697 whole entry, looked up): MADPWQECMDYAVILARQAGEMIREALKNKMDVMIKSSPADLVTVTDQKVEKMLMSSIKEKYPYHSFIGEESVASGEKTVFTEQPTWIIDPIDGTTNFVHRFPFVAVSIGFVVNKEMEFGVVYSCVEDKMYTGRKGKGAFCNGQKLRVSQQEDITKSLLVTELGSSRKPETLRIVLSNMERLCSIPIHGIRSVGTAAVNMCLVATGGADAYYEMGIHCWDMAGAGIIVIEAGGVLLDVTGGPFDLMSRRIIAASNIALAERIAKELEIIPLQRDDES
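The IP-One HTRF competitive assay in carbachol-stimulated CHO-M1 cells quantifies cellular IP1. Compounds spanned up to 46 uM final, and activity is expressed as AC50 from concentration-response fits of the ratio and donor data.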
Each line names hits and unclear results; the compound was inactive in the other large screens. Hits are enriched below; roughly 11% of the tested compounds scored in any of these assays. Unless noted, calls follow the shape of the dose curve; as a rule, active = well fitted curve in the direction sought with a large enough effect; inconclusive = small, poorly fitted or top-dose-only effect, or another doubt; inactive = no such curve, though single readings can be large; an effect the other way counts as inactive or inconclusive.

CCSC1=N/C(=C\c2ccc(-c3ccccc3[N+](=O)[O-])o2)C(=O)S1	ALDH1A1 inh 0.32µM, ALOX12 inhib inconclusive
CCc1nc2ccccc2n1CC(C)C(=O)O (stereo not given)	PNC assembly inh -100
COC(=O)c1sc(NC(=S)NC(=O)c2ccccc2)nc1C	PNC assembly inh -88
CCCC12CN3CC(C)(CN(C1)C3c1ccc(OC)cc1)C2=O (stereo not given)	ALDH1A1 inh inconclusive
CC(C)CCn1c(SCCc2ccccc2)nc2c1c(=O)[nH]c(=O)n2C	HPGD block inconclusive, ALDH1A1 inh 6.3µM
CCOC(=O)c1ccc(N2CSC3=C(C#N)C(c4ccc(OC)cc4OC)CC(=O)N3C2)cc1 (stereo not given)	ALDH1A1 inh 14µM, ALOX12 inhib inconclusive
CC/C=C\C/C=C\C/C=C\C/C=C\C/C=C\C/C=C\CCC(N)=O	none (no result: PNC assembly inh, IMPase cell inh)
Nc1nc(NCc2ccco2)nc(N2CCCCC2)c1[N+](=O)[O-]	ALDH1A1 inh 4µM (no result: IMPase cell inh)
COCCNC(=O)[C@@]1(Cc2ccccc2)C=C[C@@H](C)N1C(=O)OC	none (no result: PNC assembly inh, IMPase cell inh)
O=C1CC(N2CCN(c3cccc(C(F)(F)F)c3)CC2)C(=O)N1c1ccccc1F (stereo not given)	ALDH1A1 inh 20µM
CNc1ccc(Br)cc(C(=O)/C=C/c2ccc(OC)cc2OC)c1=O	PNC assembly inh inconclusive, HPGD block 14.1µM, ALDH1A1 inh inconclusive (no result: IMPase cell inh)
CCC(C)(C)n1nnnc1CN1CCN(C(c2ccccc2)c2ccccc2)CC1	ALDH1A1 inh 25.1µM, IMPase cell inh inconclusive
Cc1ccccc1CSCCNC(=O)CCSc1ccccc1	HPGD block 10µM, ALDH1A1 inh 7.1µM
c1ccc(-c2cc(-c3cc(-c4ccccn4)[nH]n3)n[nH]2)nc1	none (no result: PNC assembly inh, IMPase cell inh)
C/C(CCCO)=N/Nc1ccc([N+](=O)[O-])cc1[N+](=O)[O-]	IMPase Li inh inconclusive (no result: PNC assembly inh, HPGD block, ALOX12 inhib, IMPase cell inh)
O=C(O)/C=C/C(=O)Nc1cccc(C(F)(F)F)c1	PNC assembly inh inconclusive, ALDH1A1 inh 20µM
CCCCSc1nc2c(c(=O)[nH]c(=O)n2C)n1CCc1ccccc1	ALDH1A1 inh 2.5µM
CCOC(=O)C1CCCN(c2c(C(=O)c3ccccc3)cnc3ccc(OC)cc23)C1 (stereo not given)	ALDH1A1 inh inconclusive (no result: PNC assembly inh, HPGD block, ALOX12 inhib, IMPase cell inh)
O=C(c1cc(-c2ccco2)on1)N1CCc2ccccc2C1	HPGD block 11µM, ALDH1A1 inh 7.9µM, IMPase cell inh inconclusive
CC[n+]1c(/C=C/C=C/N(C(C)=O)c2ccccc2)sc2ccccc21	ALDH1A1 inh 3.5µM, ALOX12 inhib inconclusive
CCc1ccc(NC(=O)c2ccc(C3SCC(=O)N3CCc3ccccc3)cc2)cc1 (stereo not given)	ALDH1A1 inh inconclusive
CCc1ccccc1NC(=O)CC1CS(=O)(=O)CC1CC(=O)Nc1ccccc1CC (stereo not given)	PNC assembly inh inconclusive
CC(=O)N/C(=C\c1ccccc1)C(=O)OCC(=O)N1CCCCCC1	PNC assembly inh inconclusive, ALDH1A1 inh 11µM (no result: HPGD block, IMPase Li inh)
CNC(=S)NNC(=O)c1cccc(C(F)(F)F)c1	none
Cc1ccc(-n2nc(C)c3c2OC(N)=C(C#N)C3c2ccc(F)cc2)cc1 (stereo not given)	none
Cc1ccc(OCc2nc3ccccc3n2CC(C)C)cc1	none (no result: PNC assembly inh, HPGD block, ALDH1A1 inh, IMPase Li inh, ALOX12 inhib)
Cc1ccc(-c2nc3cc(NC(=O)c4cc(Br)ccc4Cl)ccc3o2)cc1	none (no result: PNC assembly inh, HPGD block, ALDH1A1 inh, IMPase Li inh, ALOX12 inhib)
COc1ccc(C(=O)N2CCC[C@@]3(CCN(CC(C)C)C3)C2)cc1	none (no result: PNC assembly inh, IMPase cell inh)
C=CCN1c2ccccc2[C@]23C[C@@H](C(=O)OC)N(S(=O)(=O)c4ccc(Br)cc4)C2=NC(C(=O)OC)=C(C(=O)OC)[C@H]13	none (no result: PNC assembly inh, IMPase cell inh)
O=C(O)c1ccc(C(=O)c2ccccc2)c(C(=O)O)c1	none (no result: PNC assembly inh, IMPase cell inh)
O=C(c1cnn(C(=O)c2ccc(O)cc2)c1)c1ccccc1O	ALDH1A1 inh inconclusive (no result: PNC assembly inh, HPGD block, ALOX12 inhib, IMPase cell inh)
COc1ccc(C2COc3c(ccc(O)c3OC)C2)c(OC)c1O (stereo not given)	none (no result: PNC assembly inh, IMPase cell inh)
CCC(=O)N1CCc2cc(Br)cc(S(=O)(=O)N(C)c3ccc(OC)cc3OC)c21	none (no result: PNC assembly inh, HPGD block, ALOX12 inhib, IMPase cell inh)
O=C(c1ccco1)N1CCN(C(c2ccc(F)cc2)c2nnnn2Cc2cccs2)CC1 (stereo not given)	ALDH1A1 inh inconclusive

From PubChem
